HIF-2a block – inhibitors of HIF-2a; AID 624352; hit rate 0.72% among 360,000; inhibition, % at 18.8 µM; 786-0 RCC cells HIF-2a reporter, luciferase luminescence, overnight;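 active = inhibition of the luminescence signal of 40% or more relative to plate controls, in a single-dose primary screen at 18.75 µM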
Shn3 3UTR inh – Schnurri-3 reporter inhibition in Clone20 osteoblasts. Clone20 osteoblast Shn3 3'UTR firefly luciferase, 24 h. inhibition, % at 12.5 µM. hit rate 0.52% among 360,000. AID 588674;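 active = mean inhibition of at least 75% with every replicate also reaching 75%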;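 note: 0% = median of neutral control wells and 100% = pilot-screen positive control compound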
CF NFkB inh – cystic fibrosis NF-kB activation inhibition | KKLEB NF-kB-GFP reporter, PAF-induced, GFP fluorescence overnight | inhibition, % at 5 µM | hit rate 0.86% among 360,000;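 active = at least 50% inhibition at 5 µM, scaled per plate between neutral and stimulator controls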;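 note: PAF is a Pseudomonas aeruginosa culture filtrate used as stimulus; plate controls were PAF-stimulated DMSO wells for no effect and unstimulated DMSO wells for full effect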
Peg3 prom inh – Peg3 promoter activity inhibition | hit rate 1.7% among 360,000 | inhibition, % at 20 µM | HeLa PEG-Prom luciferase reporter, luminescence, overnight;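 active = inhibition of at least 50% at 20 µM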
KKLEB tox – counter-screen for CF NF-kB inhibitors: cytotoxicity; KKLEB CF airway cells viability, ATPlite luminescence, overnight; hits give low values; cells stimulated with P. aeruginosa culture filtrate; activity change (cytotoxicity), % at 5 µM; hit rate 0.36% among 360,000;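 active = corrected activity change at or below -50% at 5 µM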
EBV LMP1 NFkB – Epstein-Barr LMP1 NF-kappaB reporter inhibition. LMP1-induced NF-kappaB luciferase reporter cells, luminescence. hit rate 0.69% among 350,000. inhibition, % at 12.5 µM; in the data active = inhibition above about 41%;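 note: 0% = neutral control wells and 100% = reference inhibitor control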
An asterisk follows results filed as active. Most compounds without a hit are left out; they make up all but 2.9% or so of the library.

COc1ccc(CCC(=O)N2c3ccccc3N=C(c3ccc4c(c3)OCO4)C2C(=O)NCc2ccccc2)cc1 (centres undefined) was read as HIF-2a block -20.1.
`COc1ccccc1/C=N/NC(=O)CSc1cc(C)nc2ccccc12` gave HIF-2a block 12.4, Shn3 3UTR inh 8.7, CF NFkB inh 24.7, Peg3 prom inh 7.4, KKLEB tox -25.6 and EBV LMP1 NFkB -7.4.
For CC(C)n1nc(C(=O)Oc2cccc(Cl)c2Cl)c2ccccc2c1=O the results were HIF-2a block -5.3, Shn3 3UTR inh -16.0, CF NFkB inh 13.1, Peg3 prom inh 31.5, KKLEB tox -10.7 and EBV LMP1 NFkB 4.4.
For COc1ccc(CC2(CO)CCN(CC3=Cc4cc(Cl)ccc4OC3)CC2)cc1 the results were HIF-2a block -18.3, Shn3 3UTR inh 90.4*, CF NFkB inh 6.5, Peg3 prom inh 27.8, KKLEB tox -11.5 and EBV LMP1 NFkB 10.5.
`CCOC(=O)c1cc([N+](=O)[O-])c([N+](=O)[O-])cc1NC(C)=O` gave HIF-2a block 23.4, Shn3 3UTR inh 98.1*, CF NFkB inh 59.9*, Peg3 prom inh 108.6*, KKLEB tox -21.4 and EBV LMP1 NFkB 21.8.
For CN(C)C(=O)c1ccc(SC(=S)NCc2ccccc2)cc1 the results were HIF-2a block 4.1, Shn3 3UTR inh inconclusive, CF NFkB inh 8.0, Peg3 prom inh 85.3* and KKLEB tox -5.8.
For Cc1sc2ncnc(N/N=C/c3ccccc3O)c2c1C the results were HIF-2a block -177.0, Shn3 3UTR inh 86.3*, CF NFkB inh -11.7, Peg3 prom inh -31.3, KKLEB tox -9.9 and EBV LMP1 NFkB 42.8*.
`CCN1CCN(CCCNC(=O)CNC(=O)c2nn(-c3ccc(OC)cc3OC)c(=O)c3ccccc23)CC1` gave HIF-2a block 5.1, Shn3 3UTR inh 5.7, CF NFkB inh -10.2, Peg3 prom inh 1.9, KKLEB tox 9.1 and EBV LMP1 NFkB -2.3.
For C=CC[C@H](CC(=O)N(CCO)Cc1ccccc1)C(=O)N[C@@H](COC(=O)[C@@H](CC=C)Cc1ccc(F)cc1)Cc1c[nH]c2ccccc12 the results were HIF-2a block -36.9, Shn3 3UTR inh -11.6, CF NFkB inh 7.4, Peg3 prom inh 60.2*, KKLEB tox 7.3 and EBV LMP1 NFkB -1.6.
`CCOc1ccc(C(CC(=O)O)NC(=O)c2sc3ccccc3c2Cl)cc1` (centres undefined) gave HIF-2a block 20.4, Shn3 3UTR inh 6.1, CF NFkB inh 15.0, Peg3 prom inh 17.6, KKLEB tox -11.2 and EBV LMP1 NFkB 51.5*.
CCOc1ccc(Br)cc1C(=O)Nc1ccc(C(=O)NCC(C)C)cc1 was read as HIF-2a block 8.8, Shn3 3UTR inh 59.6, CF NFkB inh -3.6, Peg3 prom inh 95.1*, KKLEB tox -9.5 and EBV LMP1 NFkB 5.9.
Screening Cc1ccc(S(=O)(=O)NCC(=O)OCC(=O)N2C(C)CCCC2C)cc1 (centres undefined) returned HIF-2a block 2.5, Shn3 3UTR inh -0.2, CF NFkB inh -6.9, Peg3 prom inh 14.0, KKLEB tox 7.9 and EBV LMP1 NFkB -5.4.
`O=c1[nH]c2cc(Cl)c(Br)cc2o1` gave HIF-2a block 1.5, Shn3 3UTR inh -2.4, CF NFkB inh 0.2, Peg3 prom inh 3.8, KKLEB tox -6.1 and EBV LMP1 NFkB 68.4*.
Screening O=C1CC(=C(c2ccccc2)c2ccccc2)C(=O)N1CCCCN1CCN(c2cccc(Cl)c2)CC1 returned HIF-2a block 28.3, Shn3 3UTR inh 4.9, CF NFkB inh 6.7, Peg3 prom inh 50.1*, KKLEB tox 4.0 and EBV LMP1 NFkB -5.4.
`CC(O)C(=O)N/N=C/c1ccccc1C(=O)O` (centres undefined) gave HIF-2a block 14.8, Shn3 3UTR inh 1.9, CF NFkB inh 4.1, Peg3 prom inh 2.3, KKLEB tox -22.2 and EBV LMP1 NFkB 2.8.
For NC(=O)c1cccc(CC(=O)c2ccccc2)c1 the results were HIF-2a block -3.9, Shn3 3UTR inh -4.7, CF NFkB inh -0.4, Peg3 prom inh -13.0, KKLEB tox 8.6 and EBV LMP1 NFkB 3.9.
For COc1cccc(CN2CC(C(=O)NC3CCC(O)CC3)CCC2=O)c1 (centres undefined) the results were HIF-2a block 15.2, Shn3 3UTR inh -13.0, CF NFkB inh -7.9, Peg3 prom inh -10.7, KKLEB tox 8.2 and EBV LMP1 NFkB 5.9.
Screening CCCCCCCNC(=O)C1(CC2CC(c3ccc(Cl)cc3)=NO2)CCNCC1 (centres undefined) returned HIF-2a block -2.3, Shn3 3UTR inh 2.3, CF NFkB inh 25.4, Peg3 prom inh 111.0*, KKLEB tox -19.2 and EBV LMP1 NFkB -9.0.
`O=C1CC(N(CCc2ccccc2)C(=S)Nc2ccccc2)C(=O)N1c1ccc(Br)cc1` (centres undefined) gave HIF-2a block -30.5, Shn3 3UTR inh 26.7, CF NFkB inh 10.8, Peg3 prom inh 54.2*, KKLEB tox -7.5 and EBV LMP1 NFkB 4.9.
O=C(CN1C(=O)c2ccccc2C1=O)NNC1=NS(=O)(=O)c2ccccc21 was read as HIF-2a block 12.6, Shn3 3UTR inh 4.1, CF NFkB inh -1.0, Peg3 prom inh -3.0, KKLEB tox 8.8 and EBV LMP1 NFkB 42.2*.
For Cc1cc(=O)[nH]c(SCC(=O)c2ccc(F)c(C)c2)n1 the results were HIF-2a block -6.5, Shn3 3UTR inh 8.6, CF NFkB inh -1.9, Peg3 prom inh 4.2, KKLEB tox -1.5 and EBV LMP1 NFkB 8.5.
`O=C(N/N=C\c1c(O)ccc2ccccc12)c1ccc(O)cc1` gave HIF-2a block -61.6, Shn3 3UTR inh 91.0*, CF NFkB inh 9.0, Peg3 prom inh 39.0, KKLEB tox -11.9 and EBV LMP1 NFkB 35.5.
Cc1ccc(CSc2nc3ccncc3[nH]2)cc1 was read as HIF-2a block -19.0, Shn3 3UTR inh 19.6, CF NFkB inh -0.4, Peg3 prom inh -33.6, KKLEB tox -69.6* and EBV LMP1 NFkB 47.3*.
Screening CCOc1ccc(CCNC(=O)COC(=O)COc2ccc(Br)cc2)cc1OCC returned HIF-2a block 1.3, Shn3 3UTR inh -8.3, CF NFkB inh 15.4, Peg3 prom inh 11.8, KKLEB tox -25.4 and EBV LMP1 NFkB -0.2.
`COc1ccc(OC)c(C(O)c2ncc(-c3cccc4ccccc34)[nH]2)c1` (centres undefined) gave HIF-2a block 3.0, Shn3 3UTR inh 3.1, CF NFkB inh 3.8, Peg3 prom inh 23.3 and KKLEB tox -15.1.
`O=C1/C(=C\c2cccc([N+](=O)[O-])c2O)SC(=S)N1Cc1ccccc1` gave HIF-2a block -30.1, Shn3 3UTR inh -17.6, CF NFkB inh 26.7, Peg3 prom inh 55.5*, KKLEB tox -5.8 and EBV LMP1 NFkB 20.3.
O=C(O)CCC(=O)Nc1ccc(C(=O)OC2CCCCC2)cc1 was read as HIF-2a block 52.5*, Shn3 3UTR inh 4.1, CF NFkB inh 3.1, Peg3 prom inh 9.3, KKLEB tox 12.9 and EBV LMP1 NFkB -2.2.
`O=C(Nc1ccccc1C(=O)NCCc1ccccc1)c1cnccn1` gave HIF-2a block -133.0, Shn3 3UTR inh -58.8, CF NFkB inh -0.6, Peg3 prom inh -96.5, KKLEB tox -9.1 and EBV LMP1 NFkB -8.1.
